Only some compounds are listed: those with a hit (about 19% of all), similar ones and a draw of the others.
DT40 TDP1 CPT: growth inhibition of DT40 Tdp1-/-;hTDP1 cells with camptothecin (screen for TDP1 inhibitors); chicken DT40 Tdp1-/-;hTDP1 cells + 20 nM CPT, ATP luminescence, 48 h; Potency, µM (titrated, usually from 46.2 µM), inactives show at the top dose activity change, negative = growth inhibition, actives largely listed as inhibitors; actives 12% (n = 420,000); AID 686979; also: potency is read from the fitted curve at half-maximal effect; nearly all actives have a fitted effect of over 55% in size
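Chicken DT40 Tdp1-/- cells stably complemented with human TDP1 were seeded at 400 cells/well in medium containing 20 nM camptothecin, exposed to pin-transferred compounds, and grown at 37 °C for at least 48 hr. Viability was read as ATP luminescence.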
ELG1 repair inh: ELG1-dependent DNA repair inhibition | actives 2.3% (n = 330,000) | HEK293T ELG1-luciferase reporter, luminescence, 16 h; DNA damage induced by 5-fluorouridine | AID 504467 | Potency, µM (doses to about 46.1 µM), without a hit: at the top dose activity change, negative = inhibition, actives largely listed as inhibitors; also: potency is read from the fitted curve at half-maximal effect; nearly all actives have a fitted effect of over 55% in size
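In this reporter screen, reduction of luminescence relative to DMSO vehicle indicated activity. Compounds and 5-fluorouridine were added together to 2,000 cells per well, incubated for 16 hr at 37 °C, then developed with ONE-Glo.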
TDP1 cell noCPT: qHTS for Inhibitors of human tyrosyl-DNA phosphodiesterase 1 (TDP1): qHTS in cells in absence of CPT; actives 15% (n = 420,000); DT40 Tdp1-/- hTDP1 cells, no CPT, ATP luminescence, 48 h; AID 686978, 2013; Potency, µM (titrated, usually from 46.2 µM), without a hit: at the top dose activity change, negative = growth inhibition, actives largely listed as inhibitors; also: potency is read from the fitted curve at half-maximal effect; nearly all actives have a fitted effect of over 55% in size
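Chicken DT40 Tdp1-/- cells complemented with human TDP1, screened without camptothecin (DMSO vehicle only), 400 cells/well. Compounds pin-transferred, cells incubated at 37 °C for at least 48 hr. Growth read as ATP-dependent luminescence (CellTiter-Glo, 30 min at RT).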
HT1080 IDH1KD tx: HT-1080 IDH1 knockdown cell toxicity (counter line); HT-1080 IDH1 knockdown viability, ATP luminescence, 48 h; actives 2% (n = 360,000); AID 686971; Potency, µM (titrated, usually from 46.1 µM), for inactives: at the highest dose activity, negative = toxicity, hits mostly cytotoxic;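 also: potency is read from the fitted curve at half-maximal effect; 0% = DMSO wells and -100% = cell-free medium wells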
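HT-1080-IDH1KD cells (IDH1 knocked down), 750/well in RPMI with 5% FBS, treated with compound 48 h at 37 degrees C. Viability by CellTiter-Glo luminescence, normalised to DMSO and no-cell wells; concentration-response curves classed.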
HT1080-NT tox: kills 2HG-producing HT-1080-NT fibrosarcoma cells; HT-1080-NT fibrosarcoma viability, CellTiter-Glo ATP luminescence, 48 h; Potency, µM (top dose mostly 46.1 µM), without a hit: top-dose activity, negative = less viability, most hits filed as cytotoxic; actives 1.6% (n = 360,000);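 also: NT is the 2HG producing partner of a matched IDH1 knockdown line; potency is read from the fitted curve at half-maximal effect; 0% = DMSO-treated cells and -100% = media-only wells without cells; nearly all actives have a fitted effect of over 55% in size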
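750 cells/well, RPMI + 5% FBS; 2 h settle, compound pin-transfer, 48 h at 37 degrees C. CellTiter-Glo 10 min RT, luminescence. Normalized to DMSO and media-only wells.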
IL-1B inflam inh: blocks inflammasome-driven IL-1 beta release; THP-1 LPS/ATP IL-1B secretion, AlphaLISA, 16 h; stronger effect = lower value; activity change, % at 57.5 µM; actives 4.7% (n = 360,000); AID 743279; in the data active = activity change below about -50%; inconclusive = mostly about -30% to -49%
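Secreted IL-1B measured by AlphaLISA bead assay after 16 h compound exposure of THP-1 cells; compounds (final up to 57.5 uM) added 1 h before LPS (250 ng/mL) and ATP (1.25 mM) stimulation; lower signal means less secretion.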
Numbers without * were called inactive; ? = inconclusive; nt = no result shown; [ ] = remark or other dose. Unless noted, calls follow the shape of the dose curve; as a rule, active = well fitted curve in the direction sought with a large enough effect; inconclusive = small, poorly fitted or top-dose-only effect, or another doubt; inactive = no such curve, though single readings can be large; an effect the other way counts as inactive or inconclusive. Unless noted, % is scaled to controls: 0 for no effect and ±100 for the full control effect.

SMILES	DT40 TDP1 CPT	ELG1 repair inh	TDP1 cell noCPT	HT1080 IDH1KD tx	HT1080-NT tox	IL-1B inflam inh
C1CN(CCN2CCOCC2)CCN1	5%	15%	5%	-1%	7%	-7
CC(=O)N1CCc2cc(S(=O)(=O)NC3CCCc4ccccc43)ccc21 (stereo unspecified)	13µM*	?	14µM*	-29%	-16%	20
COc1ccc(CNC(=O)C2CCCN(S(=O)(=O)c3ccc4c(c3)C(C)(C)C(=O)N4C)C2)cc1 (stereo unspecified)	-14%	-18%	?	2%	1%	21
O=C(Cc1nc2ccccc2[nH]1)N1CCC(n2c(C3CCC3)nc3cccnc32)CC1	-7%	nt	-17%	nt	nt	nt
Cc1ccc(OCC(=O)N(Cc2ccco2)c2c(N)n(Cc3ccccc3)c(=O)[nH]c2=O)cc1C	-23%	-3%	18%	5%	7%	0
CSc1cccc(NC(=O)CC(c2cccs2)N2Cc3ccccc3C2=O)c1 (stereo unspecified)	16µM*	nt	?	nt	nt	nt
COc1cccc(C(O)c2nc(/C=C/c3ccc(C(F)(F)F)cc3)cs2)c1 (stereo unspecified)	?	nt	?	?	?	19
COC(=O)c1ccc(CSc2nnnn2Cc2ccccc2)cc1	0%	-15%	-16%	-2%	-3%	12
COc1ccc(CCNS(=O)(=O)c2ccc3c(c2)CC(C)N3C(=O)C2CCC2)cc1OC (stereo unspecified)	?	nt	13µM*	nt	nt	nt
O=C(c1cccc(OC2CCN(Cc3ccc(F)cc3)CC2)c1)N1CCCC1	?	1%	-8%	-3%	1%	0
c1coc(CSc2ncnc3c2oc2ccccc23)c1	11%	?	8.2µM*	-12%	-8%	4
O=C(COc1ccccc1)N=C1SC2CS(=O)(=O)CC2N1Cc1ccccc1 (stereo unspecified)	1%	10%	-28%	3%	0%	-1
COc1ccc(-c2ccc(C(C)=O)cc2)cc1[C@H]1[C@H]2C=CC[C@@H](C)[C@@H]2C(=O)N1Cc1ccccc1	23µM*	?	16µM*	3%	14%	37
Cc1ccccc1NC(=O)Nc1nc(C(N)C2CCCCC2)cs1 (stereo unspecified)	23µM*	nt	?	?	?	-54*
Cc1cc(Cl)c2oc(C(=O)N3CCN(C(=O)c4ccco4)CC3)c(C)c2c1	16µM*	-21%	?	-8%	-17%	-7
CC(C)NC(=O)C1(C)CCCN1C(=O)c1ccc2c(c1)C(C)(C)CCC2(C)C (stereo unspecified)	4.6µM*	nt	3.7µM*	-1%	1%	67
COCCn1c(SCC(=O)Nc2ccc3c(c2)OCCO3)nc2c(c1=O)SC(C)C2 (stereo unspecified)	15µM*	?	?	0%	-4%	-4
COc1ccc(/C(C)=N/Nc2nncc3ccccc23)cc1	9%	?	-18%	2%	3%	1
O=C(N[C@@H]1c2ccccc2C2(CCN(C(=O)c3ccc4c(c3)OCCO4)CC2)[C@H]1O)c1cccnc1	?	nt	-4%	nt	nt	nt
CCOc1ccc(CNC(=O)c2cc3cc(S(=O)(=O)N4CCCCC4)ccc3n2C)cc1	18µM*	nt	16µM*	nt	nt	nt
COc1ccc(CC(=O)Nc2ccc(S(=O)(=O)N3CCN(C)CC3)cc2)cc1	-4%	2%	-22%	-5%	3%	-21
Cc1cccc(C(C)C)c1NC(=O)C(C)OC(=O)Cc1n[nH]c(=O)c2ccccc12 (stereo unspecified)	-17%	15%	-9%	16%	6%	3
CCc1c(C)nc2ncnn2c1N1CCC(C(=O)Nc2ccc(C)cc2)CC1	21µM*	?	15µM*	?	?	-8
O=C1CCN(Cc2ccccc2)C=C1c1ccc(Br)cc1	18µM*	18%	23µM*	-17%	-19%	?
O=C(Nc1cc(-c2ccccc2)sc1C(=O)O)c1cccc(F)c1	?	0%	15µM*	-12%	-12%	-8
SMILES	DT40 TDP1 CPT	ELG1 repair inh	TDP1 cell noCPT	HT1080 IDH1KD tx	HT1080-NT tox	IL-1B inflam inh
CN(C)c1ncnc2c1ccn2C1OC(CO)C(O)C1O (stereo unspecified)	3.3µM*	nt	8.2µM*	2.6µM*	4.1µM*	-29
Cc1cc(NC(=O)c2cccc(S(=O)(=O)N3CCCCC3)c2)no1	-10%	?	-25%	-1%	-4%	9
O=c1[nH]c(/C=C/c2ccc(OC(F)F)cc2)nc2c1cnn2-c1ccccc1	?	?	?	18%	27%	-56*
Cc1cccc(C(=O)NCC(=O)NCCCSc2ccccc2)c1	?	6%	?	2%	0%	19
O=C1CC(C(=O)N2CCN(Cc3ccccc3)CC2)CN1Cc1ccccc1 (stereo unspecified)	-2%	18%	5%	5%	6%	0
C=CCn1c(SCC(=O)NCCC2=CCCCC2)nc2ccc(Cl)cc2c1=O	23µM*	-12%	?	2%	-2%	2
N#CC1(Cc2ccc(Cl)cc2)c2ccccc2C=CN1C(=O)c1ccccc1 (stereo unspecified)	?	-1%	18µM*	-13%	0%	20
COc1ccc2c(c1)C(=O)N1[C@H]3c4cc(C)ccc4OC[C@@H]3[C@H](c3ccccc3)[C@]1(C)C(=O)N2	7.3µM*	?	10µM*	?	?	-66*
COc1ccc(S(=O)(=O)N2CCCOC2CNC(=O)C(=O)NCc2ccccc2C)cc1 (stereo unspecified)	-19%	nt	-28%	0%	4%	-18
CCCCCCSc1ccc(-c2nc3cnccn3c2NCCCC)cc1	?	-7%	21µM*	1%	4%	0
Cc1cc(NC(=O)NC(=O)c2ccccc2)no1	-19%	?	11%	19%	27%	-10
C[C@@](N)(C(=O)O)c1ccc(P(=O)(O)O)cc1	11%	nt	-8%	nt	nt	nt
Nc1nn(-c2ccccc2)c(N)c1N=Nc1cccc(F)c1	1.6µM*	?	2.6µM*	5.8µM*	16µM*	15
CC(Sc1ccc(Cl)cc1)C(=O)NNC(=O)c1ccco1 (stereo unspecified)	6%	2%	9%	4%	-2%	1
CCCCCCCCN1C(=O)[C@H](CC(=O)NCCCC)C[C@@]2(C(=O)OC)CCCCC=C12	16µM*	nt	12µM*	?	?	nt
Cc1noc(C)c1COc1ccccc1C(=O)NCc1ccco1	3%	?	0%	-1%	1%	14
